# Structures can show the parent of a compound that is named as a salt.
# System: Saccharomyces cerevisiae BY4741 SeMeCo community
# Assay: z-score of subpopulation abundance vs DMSO median, subpopulation auxotrophic for U; higher = larger share of this subpopulation than in DMSO controls
# Details: 10 µM; 24 h; SM minimal medium; subpopulation (auxotrophy): U
# Method: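 Fluorescent four-plasmid SeMeCo (self-establishing metabolically cooperating S. cerevisiae BY4741 community; plasmids pH-mRuby2, pL-mWasabi, pU-eCFP, pM-TagRFP657) was grown 24 h in minimal SM medium with each Selleck FDA-approved drug at 10 µM in 384-well plates. Cells were fixed and imaged by high-content confocal microscopy. For each auxotrophic subpopulation (and the prototroph), a z-score gives the deviation from the DMSO vehicle-control population median.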
row,SMILES,z-score of subpopulation abundance
1,CCC1=C[C@H]2CN3CCc4c([nH]c5ccccc45)[C@](C(=O)OC)(C2)[C@H]13 [Catharanthine],0.69
2,Oc1cccc2cccnc12 [8-Hydroxyquinoline],-0.25
3,CN1[C@@H]2C[C@@H](OC(=O)[C@H](CO)c3ccccc3)C[C@H]1[C@@H]1O[C@@H]12 [Scopolamine HBr],0.09
4,Cc1cc(C(C#N)c2ccc(Cl)cc2)c(Cl)cc1NC(=O)c1cc(I)cc(I)c1O (centres undefined) [Closantel],-0.26
5,COc1ccc2c(c1)[C@]13CCCC[C@@H]1[C@H](C2)N(C)CC3 [Dextromethorphan hydrobromide hydrate],0.26
6,"NCC(O)c1ccc(O)cc1 (racemic) [(+,-)-Octopamine HCl]",0.08
7,CCOC(=O)Nc1ccc(NCc2ccc(F)cc2)cc1N [Retigabine 2HCl],-0.66
8,CN1c2ccccc2C(NCCCCCCC(=O)O)c2ccc(Cl)cc2S1(=O)=O (centres undefined) [Tianeptine sodium],-0.4
9,CNC1CC(N)C(O)C(OC2OC(CO)C(O)C3OC4(OC(C(N)CO)C(O)C(O)C4O)OC23)C1O (centres undefined) [Hygromycin B],0.58
10,CC[N+](C)(CC)CCOC(=O)C(O)(c1ccccc1)c1ccccc1 [Methylbenactyzine Bromide],-0.09
11,CC[C@@H](C(N)=O)N1CCCC1=O [Levetiracetam],0
12,CN1C(=O)COc2c(C(=O)NC3CN4CCC3CC4)cc(Cl)cc21 (centres undefined) [Azasetron HCl],0.36
13,COc1ccc(C(CN(C)C)C2(O)CCCCC2)cc1 (centres undefined) [Venlafaxine HCl],-0.58
14,O=c1[nH]c2ccccc2n1CCCN1CCC(n2c(=O)[nH]c3cc(Cl)ccc32)CC1 [Domperidone],0.4
15,COc1ccc(C=O)cc1 [p-Anisaldehyde],-0.66
16,C=C(C)[C@H]1Cc2c(ccc3c2O[C@@H]2COc4cc(OC)c(OC)cc4[C@@H]2C3=O)O1 [Rotenone (Barbasco)],-0.02
17,Nc1nc(N)nc(NC2CC2)n1 [Cyromazine],0.89

row,SMILES,z-score of subpopulation abundance
1,CC[C@@]1(O)C(=O)OCc2c1cc1n(c2=O)Cc2cc3ccccc3nc2-1 [Camptothecin],-0.45
2,C[N+]12CCC(CC1)C(OC(=O)C(O)(c1ccccc1)c1ccccc1)C2 (centres undefined) [Clidinium Bromide],0.71
3,COc1cc2c(cc1OC)C1CC(=O)C(CC(C)C)CN1CC2 (centres undefined) [Tetrabenazine (Xenazine)],-1.18
4,COc1ccc2c3c([nH]c2c1)C(C)=NCC3 [Harmaline],-8.11
5,COc1ccc(C(CN(C)C)C2(O)CCCCC2)cc1 (centres undefined) [Venlafaxine],0.93
6,O=C(O[C@H]1C[C@H]2CC[C@@H](C1)[N+]21CCCC1)C(O)(c1ccccc1)c1ccccc1 [Trospium chloride],-0.17
7,CC(=O)OCC1=C(C(=O)O)N2C(=O)C(N)C2SC1 (centres undefined) [7-Aminocephalosporanic acid],0.52
8,CCOC(=O)Nc1ccc(NCc2ccc(F)cc2)cc1N [Retigabine],-0.91
9,CN(C)[C@@H]1C(=O)C(C(N)=O)=C(O)[C@@]2(O)C(=O)C3=C(O)c4c(O)cccc4[C@@](C)(O)[C@H]3C[C@@H]12 [Tetracycline HCl],0.13
10,C[N+](C)(C)CCCCCCCCCC[N+](C)(C)C [Decamethonium Bromide],0.01
11,O=[N+]([O-])C(Br)(CO)CO [Bronopol],1.02
12,CN(C)C(=O)Oc1ccc[n+](C)c1 [Pyridostigmine Bromide],0.29
13,CCN(CC)CCOC(=O)C(O)(c1ccccc1)c1ccccc1 [Benactyzine hydrochloride],1.08
14,N#Cc1nn(-c2c(Cl)cc(C(F)(F)F)cc2Cl)c(N)c1[S+]([O-])C(F)(F)F (centres undefined) [Fipronil],-0.36
15,CN(C)[C@@H]1C(=O)C(C(N)=O)=C(O)[C@@]2(O)C(=O)C3=C(O)c4c(O)cccc4[C@@](C)(O)[C@H]3[C@H](O)[C@@H]12 [Oxytetracycline (Terramycin)],0.03
16,CC(=O)O[C@H]1C[C@@H]2CC[C@@H]3[C@H](CC[C@@]4(C)[C@H]3C[C@H]([N+]3(C)CCCCC3)[C@@H]4OC(C)=O)[C@@]2(C)C[C@@H]1[N+]1(C)CCCCC1 [Pancuronium dibromide],0.25
17,CN[C@@H]1[C@@H](O)[C@@H](O[C@@H]2[C@@H](O)[C@H](O[C@H]3O[C@H](CN)CC[C@H]3N)[C@@H](N)C[C@H]2N)OC[C@]1(C)O.CN[C@@H]1[C@@H](O)[C@@H](O[C@@H]2[C@@H](O)[C@H](O[C@H]3O[C@H]([C@@H](C)N)CC[C@H]3N)[C@@H](N)C[C@H]2N)OC[C@]1(C)O.CN[C@@H]1[C@@H](O)[C@@H](O[C@@H]2[C@@H](O)[C@H](O[C@H]3O[C@H]([C@@H](C)NC)CC[C@H]3N)[C@@H](N)C[C@H]2N)OC[C@]1(C)O [Gentamicin Sulfate],0.09

# — the supplement of paper PMC8975748
